Laboratory results published in PubChem BioAssay AID1569 (National Center for Advancing Translational Sciences (NCATS), 2009).
Results filed as inconclusive are left out. Calls of active or inactive are those of the source. The call rests on the fitted dose curve; in most records, active means well fitted inhibition curve with a large enough effect; inconclusive means small, poorly fitted or top-dose-only effect, or effect the other way, or another doubt; inactive means no such curve, though single readings can be large or run the other way.
Potency means the concentration at half of the fitted maximal effect.

Assay: Confirmation Concentration-Response Assay for lipid storage modulators; further: nearly all actives have a fitted effect of over 80% in size
Conditions: Drosophila S3 cells, lipid droplet BODIPY/CellTracker ratio, 18-24 h; series mostly up to 46.1 µM
Excerpt: NIH Molecular Libraries Probe Production Centers Network [MLPCN] NIH Chemical Genomics Center [NCGC] MLPCN Grant: 1 R03 MH085686-01 Assay Submitter (PI): Beller, Mathias; Max-Planck-Institut fur Biophysikalische Chemie NCGC Assay Overview: Storing lipids as a reservoir for energy or the anabolism of elementary metabolites is a common feature of probably all cells and is conserved from bacteria to humans. The universal cellular lipid storage organelle is the so-called lipid storage droplet (LD). Although ubiquitous, LDs share a simple structure composed of a hydrophobic core that harbors the storage lipids, which is shielded by a droplet-specific phospholipid monolayer to which proteins are attached. The current model of LD biogenesis involves an incorporation of the lipid core into the membrane leaflets of the endoplasmic reticulum (ER) followed by a subsequent budding-like maturation of a LD, which ultimately pinches off. Once released, LD volume can increase by localized lipogenesis or fusion of existing droplets. Storage lipids are re-mobilized enzymatically by lipase activity. Lipase regulation in the adipocyte is heavily studied and involves multiple components including catecholamine signaling, the LD-associated proteins Perilipin and comparative gene identification-58 (CGI-58) and at least two lipases named hormone sensitive lipase (HSL) and adipocyte triglyceride lipase (ATGL). LD regulation outside of the adipocyte is poorly understood and only few components are known. However, there is an urgent need to learn more about ectopic fat depots as mislocalized storage of lipids, for example in the liver or muscle, is an eminent health problem associated with insulin resistance or the metabolic syndrome. We developed a laser-scanning cytometer assay to enable 1,536-well screening and combined the results of the small molecules screen with an RNAi database based on lipid storage. Exo1 identified in the primary screen (AID 1519) and several analogs were measured in the lipid storage assay as 24-point concentration-response curves to confirm potency and SAR.
We dispensed 4 uL of cells at 1.25 x 10^6 cells/mL into LoBase Aurora COC 1,536-well plates (black walled, clear bottom) with a bottle-valve solenoid-based dispenser (Aurora) to obtain 5,000 cells/well. Triacsin C (Sigma-Aldrich T-4540), an inhibitor of long-chain fatty acyl CoA synthetase that blocks synthesis of triglycerides, was used as a positive control for lipid under-storage. A total of 23 nL of compound solution of different concentrations were transferred to the assay plates using a Kalypsys pin tool equipped with a 1,536-pin array containing 10-nL slotted pins (FP1S10, 0.457-mm diameter, 50.8 mm long; V&P Scientific). One microliter of oleic acid (400 uM) was added, and the plate was lidded with stainless steel rubber gasket lined lids containing pinholes. After 18-24 h incubation at 24 degree Celsius and 95% humidity, 4 uL of the dyes BODIPY 493/503 (Molecular Probes) and the Cell Tracker Red CMTPX dye (Molecular Probes) were added to the wells to stain lipid droplets and enumerate cell number, respectively. Fluorescence was detected by excitation of the fluorophores with a 488-nm laser on an Acumen Explorer (TTP Lab Tech). The total intensity in channel 1 (500-530 nm) reflected lipid droplet accumulation. Cells were detected using channel 3 (575- 640 nm) with 5-um width and 100-um depth filters. The ratio of the total intensity in PMT channel 1 over total intensity of channel 3 was also calculated. Percent activity was computed relative to an internal control (100% inhibited lipid droplet deposition due to the presence of 20 uM Triacsin C), which was added to 32 wells/plate.
With `CCN(CC)S(=O)(=O)c1cc(NC(=O)CNc2cccc(S(=O)(=O)N3CCOCC3)c2)ccc1C` the Potency was 2.81 µM (active). For `CCCCc1c(O)nc(SCC(=O)NCCc2ccc(OC)c(OC)c2)[nH]c1=O`, the Potency was “inactive”. With `O=C1C(Nc2ccccc2)=C/C(=N/S(=O)(=O)c2cccs2)c2ccccc21` the Potency was 7.91 µM (active). For `CCOC(=O)c1c(C)[nH]c(C(=O)OCC(=O)NCCc2ccc(OCC)c(OCC)c2)c1C`, the Potency was 0.888 µM (active). In the case of `O=C(O[C@H]1[C@H](Cc2ccccc2)NS(=O)(=O)[C@H]2C[C@@H]3C=C[C@]12O3)c1ccc([N+](=O)[O-])cc1`, the Potency is reported as 28.1 µM (active). In the case of `Cc1ccc(S(=O)(=O)N(C)C)cc1NC(=O)COC(=O)c1sc2cc(Cl)ccc2c1Cl`, the Potency is reported as 14.1 µM (active). With `COc1ccc(Cl)cc1NC(=O)CN(C)C(=O)CCCc1c[nH]c2ccccc12` the Potency was 22.3 µM (active). In the case of `O=C(CCc1ccccn1)NC1CCCc2c1cnn2-c1ccc(F)cc1F` (stereo not given), the Potency is reported as “inactive”. For `CCOc1ccc(CCNC(=O)Cn2cccc2C(=O)c2ccccc2)cc1OCC`, the Potency was 7.91 µM (active). For `COc1cccc(/C=C/C(=O)NCCc2ccc(OC)c(OC)c2)c1`, the Potency was 1.77 µM (active). For `CC(C)(C)c1ccc(/C=C2\SC(=O)N(CCNC(=O)c3cccc(S(=O)(=O)N4CCOCC4)c3)C2=O)cc1`, the Potency was 8.88 µM (active). With `Nc1cccc(-c2nc3cc(S(=O)(=O)c4ccc5oc(-c6cccc(N)c6)nc5c4)ccc3o2)c1` the Potency was 6.28 µM (active). In the case of `COc1ccc(/C=C/C(=O)NCCc2ccc(OC)c(OC)c2)cc1`, the Potency is reported as 5.6 µM (active). With `CC1CCCN(C2=C(NS(=O)(=O)c3ccc(Br)cc3)C(=O)c3ccccc3C2=O)C1` (stereo not given) the Potency was 2.5 µM (active). For `CN(Cc1cccc(F)c1)C(=O)c1ccc2c(=O)n3c(nc2c1)CCC3`, the Potency was “inactive”. With `COc1ccc(NC(=O)NC2(C(=O)N3CCN(C)CC3)CCCCC2)cc1` the Potency was “inactive”. With `CCC(C)(C)NC(=O)C(c1ccc(OC)cc1)N(CCOC)C(=O)CCC(=O)Nc1nccs1` (stereo not given) the Potency was 19.9 µM (active). With `COc1ccc(NC(=O)NC2(C(=O)N3CCN4CCCC4C3)CCCCC2)cc1` (stereo not given) the Potency was “inactive”. With `CCOC(=O)c1cc(CC)sc1NC(=O)C1CC(=O)NN1Cc1ccccc1` (stereo not given) the Potency was 0.315 µM (active). With `CCOc1ccc(CCNC(=O)CN2CCN(Cc3ccccc3C)C2=O)cc1OCC` the Potency was “inactive”. With `CCOc1ccc(CCNC(=O)CSCc2ccc(C)cc2)cc1OCC` the Potency was “inactive”. For `CCc1cccc2cc3c(N)c(C(=O)Nc4ccc(S(=O)(=O)N5CCCC5)cc4)sc3nc12`, the Potency was 9.96 µM (active). For `Cc1ccc(-n2ncc3c2CCCC3NC(=O)c2cnccn2)cc1C` (stereo not given), the Potency was 0.141 µM (active). For `Cc1cccc(OCc2nnc(SCC(=O)N3c4ccccc4CC3C)n2C)c1C` (stereo not given), the Potency was 6.28 µM (active). With `COc1ccc(CCn2ccc(O)c(Cc3c(F)cccc3Cl)c2=O)cc1OC` the Potency was 0.434 µM (active). For `CCCCCCCCCC[n+]1cccc2c3ccccc3ccc21`, the Potency was 1.77 µM (active). In the case of `COc1ccc(CCNC(=O)Cn2cccc2C(=O)c2ccccc2C)cc1OC`, the Potency is reported as “inactive”. In the case of `CCOc1ccc(OCC)c(NC(=O)C2CCN(S(=O)(=O)c3c(C)noc3C)CC2)c1`, the Potency is reported as 0.996 µM (active). For `Nc1c(C(=O)Nc2ccc(S(=O)(=O)N3CCCC3)cc2)sc2nc3ccc(OC(F)(F)F)cc3cc12`, the Potency was 8.88 µM (active). In the case of `COc1ccc(CCn2ccc(O)c(Cc3ccc(Cl)cc3)c2=O)cc1OC`, the Potency is reported as 0.315 µM (active). In the case of `COc1ccc(CCNC(=O)C(Sc2ccccn2)c2ccccc2)cc1OC` (stereo not given), the Potency is reported as “inactive”. In the case of `c1ccc(-c2csc3ncnc(NCC4COc5ccccc5O4)c23)cc1` (stereo not given), the Potency is reported as 1.99 µM (active). With `COc1ccc(OC)c(CCNC(=O)Cn2sc3nc(C)cc(C)c3c2=O)c1` the Potency was 4.99 µM (active). For `S=C(Nc1cc(Cl)ccc1Oc1ccccc1)N1CCN(c2ccccn2)CC1`, the Potency was 2.5 µM (active). In the case of `COc1ccc(N=NC2C(=O)N(c3ccccc3)N=C2C)cc1` (stereo not given), the Potency is reported as 14.1 µM (active). With `c1ccc2c(c1)OCC(CNc1ncnc3sccc13)O2` (stereo not given) the Potency was 0.996 µM (active). With `COc1ccc2c(c1)O[C@@H](c1cccc(C(F)(F)F)c1)[C@H](OC(=O)NCCc1ccc(OC)c(OC)c1)C2=O` the Potency was 4.99 µM (active). In the case of `COc1ccc(/C=C\C(=O)NCc2ccc3[nH]c(C)cc3c2)cc1OC`, the Potency is reported as 4.45 µM (active). For `Cc1ccc(S(=O)(=O)NCCC2=CCCCC2)cc1C(N)=O`, the Potency was 22.3 µM (active). In the case of `c1ccc(CNc2ncnc3ccccc23)cc1`, the Potency is reported as 12.5 µM (active).
